About 83,000 compounds went through this panel and 20% of them were active in at least one assay; those are over-represented in the sample as a whole.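 Results are percent growth after 48 hours of single-concentration exposure. 100 means growth as in untreated cells, lower positive values show inhibition; negative values down to -100 show cell death.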 Activity calls are given as the source filed them. How the source made its calls: active means growth percent below 10; inactive means the rest.

From PubChem BioAssay (NCI) come the findings set out here.

This experiment concerns M14 melanoma. As to the kind of experiment: NCI-60 one-dose screen, 48 h (100 = growth as untreated, 0 = no growth, -100 = all killed). To be noted: 10 µM.
Turning to `O=C(Nc1ccc(I)cc1F)c1cc(-c2ccc(F)cc2F)ccc1O`, the growth is 28.8% (inactive).

With `CN1CCN(c2ccc(C(=O)/C=C/c3ccc(C#N)cc3)cc2)CC1`, the growth is 79.6% (inactive).

In the case of `Cc1ccc([N+](=O)[O-])c(C(=O)Nc2ccc(-c3ccc4c(c3)NC(=O)/C4=C\c3ccc[nH]3)cc2)c1`, the growth is 34.2% (inactive).

`CNCc1cccc2c1OCCCCCC[C@@](C)(O)CC1(CC1)S(=O)(=O)c1ccc(cc1)-c1cnc(N)c(n1)C(=O)N2`: the growth was -38.6% (active).

Consider `Cc1cccc(NC(=O)CSc2nc3ccc(F)cc3c(=O)n2-c2ccc(Cl)cc2)c1C`, for which the growth is 74% (inactive).

For `CC(=O)OC[C@@]1(C)C2CC[C@]3(C)C(CC=C4C5CC(C)(C)CC[C@]5(C(=O)Nc5ccccc5)CC[C@]43C)[C@@]2(C)C[C@@H](OC(C)=O)[C@@H]1OC(C)=O` (stereo partly specified), the growth is 50.9% (inactive).

Take `CC1=C2C(=C[C@@](C)(COCOCCCl)[C@@H]2O)C(=O)[C@](C)(O)C12CC2`: the growth was -16% (active).

On to `CCN1CCN(Cc2ccc(NC(=O)c3cccc(-n4cc(-c5ccc(NC(C)=O)nc5)nn4)c3)cc2C(F)(F)F)CC1`, for which the growth was 78.3% (inactive).

In the case of `O=C(c1ccc(O)cc1)C1[C@H](c2ccc(Br)cc2)[C@@H](c2ccccc2)NC12C(=O)Nc1ccccc12` (stereo partly specified), the growth was 51.7% (inactive).

For the molecule `Nc1nnc(-c2c[nH]c3ccc(F)cc23)c(-c2c[nH]c3ncccc23)n1`, the growth is 63.5% (inactive).

Consider `O=C(c1ccc(Cl)cc1)C1[C@H](c2ccccc2Br)[C@@H](c2ccccc2)NC12C(=O)Nc1ccc(Cl)cc12` (stereo partly specified), for which the growth is 25.2% (inactive).
